Measured values: PubChem BioAssay AID1347131 (National Center for Advancing Translational Sciences (NCATS), 2019)
Screen size: about 410,000 compounds; about 2,000 (0.49%) were called active. Where a call stands in place of a potency, no number is given. Not shown: some 8% with an inconclusive outcome. This is one part of a sample in which actives are shown more often than they occur. The call rests on the fitted dose curve; tested in HEK293 reporter line.

assay: qHTS Assay for Foot and Mouth Disease Virus Antivirals: Primary Screen against the MLPCN compound library; details: FMDV antiviral cell-based qHTS; series mostly up to 57.9 µM; further: nearly all actives have a fitted effect of over 55% in size
Potency means the concentration at half of the fitted maximal effect.

Q: Which Potency does the source give for `N=c1oc2ccccc2cc1C(=O)Nc1ccccc1` here?
A: The Potency was 11.2 µM (active).

Q: For `CCOc1cc(-c2c(C#N)c(=O)[nH]c3c2c(C)nn3-c2ccc(F)cc2)ccc1O`, which Potency is on record?
A: Its Potency is “inactive”.

Q: Which Potency does the source give for `C=CCn1c(SCC(=O)Nc2cccnc2Cl)nnc1-c1ccccc1F` here?
A: The Potency was “inactive”.

Q: For `Cc1ccc(OCC(=O)Nc2ccc3c(c2)nc(CCNC(=O)c2ccco2)n3C)cc1`, which Potency is on record?
A: Its Potency is “inactive”.

Q: Which Potency does the source give for `O=C(Nc1ccc2ccccc2c1)c1ccccc1O` here?
A: The Potency was 14.1 µM (active).

Q: Which Potency does the source give for `O=C(COc1ccc(F)cc1)Nc1ccc2nc(SCC(=O)N3CCc4ccccc43)sc2c1` here?
A: Its Potency is “inactive”.

Q: With `CCCNS(=O)(=O)c1cc(Br)cc2c1N(C(=O)CC)CC2` as the molecule, how does the Potency read?
A: Its Potency is “inactive”.

Q: Which Potency does the source give for `COc1cccc(-c2cn3nc4c(nc3n2)CCCC4)c1` here?
A: The Potency was 10 µM (active).

Q: For `Cc1ccc(-c2ccnc3nc(Sc4ncc(C(F)(F)F)cc4Cl)nn23)cc1`, which Potency is on record?
A: The Potency was “inactive”.

Q: Which Potency does the source give for `CSc1ccc(NC(=O)N2CC=C(n3c(=O)[nH]c4ccccc43)CC2)cc1` here?
A: Its Potency is “inactive”.

Q: For `CC1CN(S(=O)(=O)c2ccc(C(=O)Nc3ccccc3F)cc2)CC(C)O1` (centres undefined), which Potency is on record?
A: The Potency was “inactive”.

Q: Which Potency does the source give for `COc1ccc(CN2CCN(Cc3ccc(C(F)(F)F)cc3)CC2)c(OC)c1` here?
A: The Potency was “inactive”.

Q: For `Cc1ccc(S(=O)(=O)N(C)C)cc1NC(=O)CSc1nc2ccccc2[nH]1`, which Potency is on record?
A: Its Potency is “inactive”.

Q: Which Potency does the source give for `CCOc1ccc(CNC(=O)CCCn2ccc3cc(S(=O)(=O)N4CCCC4)ccc32)cc1` here?
A: The Potency was “inactive”.

Q: For `CCOC1=C2CN(S(=O)(=O)c3ccc(C)cc3)[C@H](c3ccccc3)C[C@@H]2N(S(=O)(=O)c2ccc(C)cc2)[C@H](c2ccccc2)C1`, which Potency is on record?
A: Its Potency is “inactive”.

Q: With `COc1ccccc1C(=O)Nc1ccc(-c2cc(C(F)(F)F)nn2-c2ccccc2)cc1` as the molecule, how does the Potency read?
A: The Potency was “inactive”.

Q: With `CCCCn1c(=O)[nH]c(=O)c2c1nc(CN1C(=O)c3ccccc3S1(=O)=O)n2CCC` as the molecule, how does the Potency read?
A: The Potency was “inactive”.

Q: For `Cc1ccc(/C=C2/C(=N)N3N=C(CC(=O)N4CCCC4)SC3=NC2=O)o1`, which Potency is on record?
A: The Potency was “inactive”.

Q: For `CN(C)S(=O)(=O)N1CCC(Oc2cccc(C(=O)NCCC3=CCCCC3)c2)CC1`, which Potency is on record?
A: Its Potency is “inactive”.

Q: For `Cc1nc(NC(=O)c2cc3ccccc3o2)sc1C`, which Potency is on record?
A: Its Potency is 17.8 µM (active).

Q: For `CCOc1ccc(NC(=O)CN2C(=O)CCSc3ccc(S(=O)(=O)N4CCCC4)cc32)cc1`, which Potency is on record?
A: The Potency was “inactive”.

Q: For `CC(C)c1ccc(/C=N/Nc2ccc(C(=O)O)cc2)cc1`, which Potency is on record?
A: Its Potency is “inactive”.

Q: With `COc1ccc(-c2cnc(SCC(=O)Nc3ccc4c(c3)OCO4)n2Cc2ccco2)cc1` as the molecule, how does the Potency read?
A: Its Potency is “inactive”.

Q: For `COc1ccc(OCC(=O)Nc2nccs2)cc1`, which Potency is on record?
A: Its Potency is 15.8 µM (active).

Q: For `NC(=O)c1ccsc1NC(=O)CCS(=O)(=O)c1ccc(F)cc1`, which Potency is on record?
A: The Potency was “inactive”.

Q: Which Potency does the source give for `COc1cccc(Nc2c3c(nc4c(-c5ccccc5)c(C)nn24)CCC3)c1` here?
A: The Potency was “inactive”.

Q: For `Cc1cccc(C)c1NC(=O)Cn1c(=O)n(Cc2ccco2)c(=O)c2ccc(C(=O)NC3CCCC3)cc21`, which Potency is on record?
A: Its Potency is “inactive”.

Q: With `O=C(Nc1ccc2c(c1)OCCO2)c1cccc2nc3ccccc3nc12` as the molecule, how does the Potency read?
A: The Potency was “inactive”.

Q: Which Potency does the source give for `Cc1ccc(CSCC(=O)N(C)CC(=O)Nc2c(Cl)cccc2Cl)cc1` here?
A: Its Potency is “inactive”.

Q: For `O=C(CSc1nc(=O)n(CCN2CCOCC2)c2c1CCC2)Nc1ccc(OC(F)(F)F)cc1`, which Potency is on record?
A: The Potency was “inactive”.

Q: Which Potency does the source give for `COc1ccc(C=NNc2nc3ccccc3s2)cc1` here?
A: Its Potency is 15.8 µM (active).

Q: For `CC(C)c1cccc(C(C)C)c1NC(=O)CNCC(O)c1ccccc1` (centres undefined), which Potency is on record?
A: Its Potency is “inactive”.

Q: For `COc1cc(-c2cc(NC=O)c3ncc(-c4cccc(C(F)(F)F)c4)n3c2)cc(OC)c1OC`, which Potency is on record?
A: The Potency was “inactive”.

Q: For `COc1cccc(N2CCN(c3c4c(nc5nncn35)CCC4)CC2)c1`, which Potency is on record?
A: The Potency was 14.1 µM (active).

Q: With `C=C(C)C(=O)N1CC2(CC(c3cccc(NC(=O)COc4ccc(Cl)cc4)c3)=NO2)C[C@@H]1C(N)=O` (some centres undefined) as the molecule, how does the Potency read?
A: The Potency was “inactive”.

Q: With `O=C(Oc1ccc(-c2nc(-c3ccccn3)no2)cc1)c1ccccc1` as the molecule, how does the Potency read?
A: Its Potency is 14.1 µM (active).

Q: Which Potency does the source give for `CCOc1cc(/C=C2\C(=O)N(c3ccc(C(N)=O)cc3)N=C2C)ccc1OC(=O)c1cccs1` here?
A: Its Potency is “inactive”.

Q: For `Fc1ccccc1-c1csc(=Nc2cccnc2)n1CCCn1ccnc1`, which Potency is on record?
A: The Potency was “inactive”.

Q: Which Potency does the source give for `Cc1nc2c(-c3ccc(F)cc3)c(C)nn2c(C)c1CCC(=O)Nc1ccccc1` here?
A: Its Potency is “inactive”.

Q: With `CCOC(=O)Cc1csc(NC(=O)COc2ccc(OC)cc2)n1` as the molecule, how does the Potency read?
A: The Potency was “inactive”.

Q: With `N=c1ccn(Cc2ccc(Cl)c(Cl)c2)cc1` as the molecule, how does the Potency read?
A: Its Potency is “inactive”.

Q: With `CCOC(=O)c1ccc[n+](C(C)C(=O)c2ccc(-c3ccccc3)cc2)c1` (centres undefined) as the molecule, how does the Potency read?
A: The Potency was “inactive”.

Q: For `Cc1ccc(C)c(N2CCN(C(=O)CCS(=O)(=O)c3ccc4c(c3)NC(=O)CO4)CC2)c1`, which Potency is on record?
A: Its Potency is 12.6 µM (active).

Q: With `COc1ccccc1-c1nc(-c2ccccn2)no1` as the molecule, how does the Potency read?
A: The Potency was 14.1 µM (active).

Q: With `O=S(=O)(c1ccc(Cl)cc1)c1nnn2c1nc(NC1CCCCC1)c1sccc12` as the molecule, how does the Potency read?
A: Its Potency is “inactive”.

Q: With `CSc1ccc(/C=C/c2nc3ccccc3n2S(=O)(=O)c2ccc(F)c(C)c2)cc1` as the molecule, how does the Potency read?
A: Its Potency is 20 µM (active).

Q: For `CCN(CC)CCNC(=O)COc1ccc(OC)cc1`, which Potency is on record?
A: The Potency was “inactive”.

Q: For `COc1cccc(C(=O)Nc2cccc(OCc3cc(=O)n4cccc(C)c4n3)c2)c1`, which Potency is on record?
A: Its Potency is “inactive”.

Q: For `O=C(CCCCCn1c(=O)[nH]c2ccccc2c1=O)N1CCN(Cc2ccc3c(c2)OCO3)CC1`, which Potency is on record?
A: Its Potency is 20 µM (active).

Q: Which Potency does the source give for `COC(=O)c1ccc(CSc2ncnc3ccccc23)o1` here?
A: Its Potency is “inactive”.

Q: Which Potency does the source give for `CCOC(=O)c1nc2ccccc2s1` here?
A: The Potency was “inactive”.

Q: Which Potency does the source give for `Cc1cc(C(=O)CSc2nc3ccccc3[nH]2)c(C)n1Cc1ccco1` here?
A: The Potency was 11.2 µM (active).

Q: For `COc1ccc(/C=N/Nc2ccc(C(=O)O)cc2)cc1Br`, which Potency is on record?
A: Its Potency is “inactive”.

Q: Which Potency does the source give for `CCc1nc2ccc(C(=O)Nc3cc(-c4ccccc4)ccc3OC)cn2c1N(C=O)CCC(C)C` here?
A: Its Potency is “inactive”.

Q: Which Potency does the source give for `CCCCC(=O)N1CCN(c2nc3c(C)c(C)ccc3s2)CC1` here?
A: Its Potency is “inactive”.

Q: For `CCOC(=O)C1(Cc2ccccc2)CCN(Cc2cccn2-c2cccnc2)CC1`, which Potency is on record?
A: The Potency was “inactive”.

Q: With `CC(C)C[C@H]1CN=C(N(C)C)N1CCCCc1ccccc1` as the molecule, how does the Potency read?
A: The Potency was “inactive”.

Q: For `CCOc1ccc2nc(NS(=O)(=O)c3ccc(NC(C)=O)cc3)sc2c1`, which Potency is on record?
A: Its Potency is “inactive”.

Q: With `O=C(Nc1ccccc1Cc1ccccc1)c1ccccc1NS(=O)(=O)c1ccc(Cl)s1` as the molecule, how does the Potency read?
A: The Potency was “inactive”.

Q: For `O=C(Nc1ccccn1)C(F)(F)C(F)(F)C(F)(F)C(F)(F)C(=O)Nc1ccccn1`, which Potency is on record?
A: The Potency was “inactive”.

Q: With `COc1ccc(-c2noc(CCCC(=O)NC3CCCC3)n2)cc1` as the molecule, how does the Potency read?
A: The Potency was “inactive”.

Q: For `O=C(CCCc1nc(-c2ccc(Cl)cc2)no1)NC1CCCC1`, which Potency is on record?
A: Its Potency is “inactive”.

Q: Which Potency does the source give for `CCC(Sc1nc(C)cc(C)n1)C(=O)O` (centres undefined) here?
A: Its Potency is “inactive”.

Q: Which Potency does the source give for `CCOC(=O)c1ccc(N2C=C(C(=O)OC)C(c3ccc(OC)c(O)c3)C(C(=O)OC)=C2)cc1` here?
A: Its Potency is “inactive”.
